A short description of experiment [1]: NCI Yeast Anticancer Drug Screen. Data for the rad50 strain (AID 155).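 Also: 0% = growth of vehicle-only cultures of the same strain.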 Particulars: S. cerevisiae rad50 strain growth inhibition, hits give high values. The procedure, abridged: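 A DNA repair-deficient yeast mutant serves as the test organism; compound-induced growth inhibition is calculated against vehicle-treated cells.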
A short description of experiment [2]: NCI Yeast Anticancer Drug Screen. Data for the mec2-1 strain (AID 157). Particulars: S. cerevisiae mec2-1 strain, hits give high values. The method in brief:
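Growth inhibition is read against vehicle-treated controls after compound exposure of the mec2-1 yeast strain, which is defective in DNA damage repair or cell cycle control.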

A short description of experiment [3]: NCI Yeast Anticancer Drug Screen. Data for the sgs1 mgt1 strain (AID 161).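 Also: 0% = growth of cultures given vehicle only.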 Particulars: S. cerevisiae sgs1 mgt1 strain, hits give high values. The procedure, abridged: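 Yeast cells carrying a defined DNA-repair defect were exposed to test compounds. Growth inhibition was measured relative to vehicle-treated controls.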
A short description of experiment [4]: NCI Yeast Anticancer Drug Screen. Data for the cln2 rad14 strain (AID 165).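 Also: 0% = growth equal to vehicle treated cultures.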 Particulars: S. cerevisiae cln2 rad14 strain, hits give high values. The method in brief: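 Growth inhibition, relative to vehicle-treated controls, is the read-out. The test organism is a yeast strain with defined genetic alterations, cln2 rad14.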
The nature of experiment [5]: NCI Yeast Anticancer Drug Screen. Data for the bub3 strain (AID 167). The conditions noted are these: S. cerevisiae bub3 mutant strain, hits give high values. The procedure, abridged: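 Inhibition values come from growth of compound-treated mutant yeast normalised to vehicle-treated controls.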
Experiment [6] can be described thus: NCI Yeast Anticancer Drug Screen. Data for the mlh1 rad18 strain (AID 175). The conditions noted are these: S. cerevisiae mlh1 rad18 strain growth inhibition, hits give high values. The procedure, abridged:
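Cells of a genetically altered yeast strain, deficient in DNA damage repair, were treated with compound. Their growth was then compared with that of vehicle-treated cultures to give inhibition.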

Where [7] appears, read: at 5.0 µM (retest, dose inferred, filed as 0.5).
Setting [8] is: at 50.0 µM (retest, dose inferred, filed as 5.0).

Structures are written as SMILES. Compounds without any hit were thinned out: in the full panel of roughly 79,000, 15% have a hit. Values without a mark were called inactive. Activity calls are given as the source filed them. Rule as the data show it: active = growth inhibition above about 70%; inactive = the rest. Where a SMILES comes first, the peptide text is derived from it. The star is where a group is joined. Fmoc = O=C(OCC1c2ccccc2-c2ccccc21)*; Boc = CC(C)(C)OC(=O)*

For `S=c1[nH]c2cc(Cl)ccc2s1.[Zn+2]`, the growth inhibition was -2% in experiment [1] (setting [7]); 91% (active) in experiment [1] (setting [8]); 95.3% (active) in experiment [1] (at 50.0 µM); 8% in experiment [2] (setting [7]); 96% (active) in experiment [2] (setting [8]); 97.8% (active) in experiment [2] (at 50.0 µM). Moreover, the growth inhibition in experiment [3] (setting [7]) was 3%; in experiment [3] (setting [8]), 97% (active); in experiment [3] (at 50.0 µM) it was 93.3% (active); in experiment [4] (setting [7]), -2%; in experiment [4] (setting [8]), 95% (active); in experiment [4] (at 50.0 µM) it was 96.7% (active). For the same molecule, the growth inhibition was 12% in experiment [5] (setting [7]); 92% (active) in experiment [5] (setting [8]); 97% (active) in experiment [5] (at 50.0 µM); 0% in experiment [6] (setting [7]); 96% (active) in experiment [6] (setting [8]); 97.5% (active) in experiment [6] (at 50.0 µM).
For `CC1CCCC(CCN(C)CCC2CCCCC2)CC1` (configuration not stated), the growth inhibition in experiment [1] (setting [7]) was 21%; in experiment [1] (setting [8]), 98% (active); in experiment [1] (at 50.0 µM) it was 99.3% (active); in experiment [2] (setting [7]), 9%; in experiment [2] (setting [8]) it was 99% (active); in experiment [2] (at 50.0 µM), 99.2% (active). Further, the growth inhibition in experiment [3] (setting [7]) is 35%; in experiment [3] (setting [8]) it was 99% (active); in experiment [3] (at 50.0 µM), 99.4% (active); in experiment [4] (setting [7]), 21%; in experiment [4] (setting [8]), 97% (active); in experiment [4] (at 50.0 µM), 99.1% (active). Moreover, the growth inhibition in experiment [5] (setting [7]) was 7%; in experiment [5] (setting [8]), 79% (active); in experiment [5] (at 50.0 µM), 99% (active); in experiment [6] (setting [7]), 45%; in experiment [6] (setting [8]), 98% (active); in experiment [6] (at 50.0 µM), 99.1% (active).
For `O=C(C(/C=N/C(=S)NCc1ccccc1)=C(/O)c1ccccc1)c1ccccc1`, the growth inhibition is 6% in experiment [1] (setting [7]); 86% (active) in experiment [1] (setting [8]); 98.8% (active) in experiment [1] (at 50.0 µM); -1% in experiment [2] (setting [7]); 69% in experiment [2] (setting [8]); 98% (active) in experiment [2] (at 50.0 µM). The growth inhibition in experiment [3] (setting [7]) is 3%; in experiment [3] (setting [8]), 61%; in experiment [3] (at 50.0 µM), 98.2% (active); in experiment [4] (setting [7]) it was -9%; in experiment [4] (setting [8]), 87% (active); in experiment [4] (at 50.0 µM), 97.7% (active). The growth inhibition in experiment [5] (setting [7]) was 2%; in experiment [5] (setting [8]), 97% (active); in experiment [5] (at 50.0 µM) it was 98.3% (active); in experiment [6] (setting [7]), 12%; in experiment [6] (setting [8]) it was 71% (active); in experiment [6] (at 50.0 µM), 98.7% (active).
For `C[CH2][Ge]([CH2]C)[CH2]C.C[CH2][Ge]([Cl])[CH2]C.C[CH2][Ge][CH2]C`, the growth inhibition in experiment [1] (setting [7]) is 19%; in experiment [1] (setting [8]), 96% (active); in experiment [1] (at 50.0 µM) it was 98% (active); in experiment [2] (setting [7]), 15%; in experiment [2] (setting [8]), 98% (active); in experiment [2] (at 50.0 µM) it was 98.6% (active). Further, the growth inhibition in experiment [3] (setting [7]) was 23%; in experiment [3] (setting [8]), 96% (active); in experiment [3] (at 50.0 µM) it was 98.1% (active); in experiment [4] (setting [7]), 8%; in experiment [4] (setting [8]), 94% (active); in experiment [4] (at 50.0 µM), 97% (active). The growth inhibition was 17% in experiment [5] (setting [7]); 96% (active) in experiment [5] (setting [8]); 98.2% (active) in experiment [5] (at 50.0 µM); 12% in experiment [6] (setting [7]); 95% (active) in experiment [6] (setting [8]); 98.2% (active) in experiment [6] (at 50.0 µM).
With `CC(C)(C)OC(=O)NCCCCC(NC(=O)OCC1c2ccccc2-c2ccccc21)C(=O)N1CCCC1C(=O)NCC(N)=O` (stereo not drawn) (Fmoc-Lys(Boc)-Pro-Gly-NH2; configuration not given here), the growth inhibition in experiment [1] (setting [7]) is 10%; in experiment [1] (setting [8]), 98% (active); in experiment [1] (at 50.0 µM), 86.8% (active); in experiment [2] (setting [7]), 13%; in experiment [2] (setting [8]) it was 95% (active); in experiment [2] (at 50.0 µM), 94.4% (active). The growth inhibition in experiment [3] (setting [7]) was 5%; in experiment [3] (setting [8]), 89% (active); in experiment [3] (at 50.0 µM), 90.3% (active); in experiment [4] (setting [7]), 10%; in experiment [4] (setting [8]), 91% (active); in experiment [4] (at 50.0 µM), 82.8% (active). For the same molecule, the growth inhibition in experiment [5] (setting [7]) was -10%; in experiment [5] (setting [8]), 97% (active); in experiment [5] (at 50.0 µM), 93.1% (active); in experiment [6] (setting [7]), 19%; in experiment [6] (setting [8]), 97% (active); in experiment [6] (at 50.0 µM), 93.3% (active).
Take `CC(C)(C)c1cc(Cl)c(O)c(Cc2cc(C(C)(C)C)cc(Cl)c2O)c1`: the growth inhibition in experiment [1] (setting [7]) is 5%; in experiment [1] (setting [8]) it was 67%; in experiment [1] (at 50.0 µM), 67%; in experiment [2] (setting [7]) it was 36%; in experiment [2] (setting [8]), 78% (active); in experiment [2] (at 50.0 µM), 72.2% (active). Besides, the growth inhibition is -4% in experiment [3] (setting [7]); 84% (active) in experiment [3] (setting [8]); 82.5% (active) in experiment [3] (at 50.0 µM); 14% in experiment [4] (setting [7]); 79% (active) in experiment [4] (setting [8]); 82% (active) in experiment [4] (at 50.0 µM). In addition, the growth inhibition in experiment [5] (setting [7]) is 9%; in experiment [5] (setting [8]), 76% (active); in experiment [5] (at 50.0 µM), 62.5%; in experiment [6] (setting [7]), 52%; in experiment [6] (setting [8]) it was 85% (active); in experiment [6] (at 50.0 µM), 70.5% (active).
As for `O=C1CSC(=S)N1Cc1ccncc1`, the growth inhibition in experiment [1] (setting [7]) is 2%; in experiment [1] (setting [8]), 38%; in experiment [1] (at 50.0 µM), 39.1%; in experiment [2] (setting [7]), -14%; in experiment [2] (setting [8]), 37%; in experiment [2] (at 50.0 µM) it was 40.9%. Further, the growth inhibition in experiment [3] (setting [7]) was -8%; in experiment [3] (setting [8]), 25%; in experiment [3] (at 50.0 µM), 57.5%; in experiment [4] (setting [7]) it was 24%; in experiment [4] (setting [8]), 31%; in experiment [4] (at 50.0 µM), 18.6%. Moreover, the growth inhibition in experiment [5] (setting [7]) was 12%; in experiment [5] (setting [8]), 29%; in experiment [5] (at 50.0 µM) it was 65.5%; in experiment [6] (setting [7]), -16%; in experiment [6] (setting [8]) it was 71% (active); in experiment [6] (at 50.0 µM) it was 39.3%.
Consider `CCOc1ccccc1/C=N/Nc1nnc(N/N=C/c2ccccc2OCC)c2ccccc12`, for which the growth inhibition was 0% in experiment [1] (setting [7]); 42% in experiment [1] (setting [8]); 44% in experiment [1] (at 50.0 µM); 9% in experiment [2] (setting [7]); 64% in experiment [2] (setting [8]); 48.8% in experiment [2] (at 50.0 µM). The growth inhibition is -24% in experiment [3] (setting [7]); 38% in experiment [3] (setting [8]); 41.5% in experiment [3] (at 50.0 µM); -10% in experiment [4] (setting [7]); 58% in experiment [4] (setting [8]); 45.2% in experiment [4] (at 50.0 µM). Moreover, the growth inhibition is -4% in experiment [5] (setting [7]); 54% in experiment [5] (setting [8]); 44.2% in experiment [5] (at 50.0 µM); 7% in experiment [6] (setting [7]); 80% (active) in experiment [6] (setting [8]); 43.9% in experiment [6] (at 50.0 µM).
Consider `O=C(O)c1ccc(C(=O)c2ccccc2C(=O)O)cc1`, for which the growth inhibition in experiment [1] (setting [7]) was -3%; in experiment [1] (setting [8]), -4%; in experiment [1] (at 50.0 µM), 99.3% (active); in experiment [2] (setting [7]), -5%; in experiment [2] (setting [8]), -2%; in experiment [2] (at 50.0 µM), 99.7% (active). Moreover, the growth inhibition in experiment [3] (setting [7]) was -1%; in experiment [3] (setting [8]), -1%; in experiment [3] (at 50.0 µM) it was 99.4% (active); in experiment [4] (setting [7]), -2%; in experiment [4] (setting [8]), -7%; in experiment [4] (at 50.0 µM), 98.5% (active). The growth inhibition was 0% in experiment [5] (setting [7]); -1% in experiment [5] (setting [8]); 99.7% (active) in experiment [5] (at 50.0 µM); 1% in experiment [6] (setting [7]); 0% in experiment [6] (setting [8]); 99.3% (active) in experiment [6] (at 50.0 µM).
